Sampled rows, rich in hits. Any-hit rate of the full collection: about 19%.
DT40 TDP1 CPT: growth inhibition of DT40 Tdp1-/-;hTDP1 cells with camptothecin (screen for TDP1 inhibitors) | chicken DT40 Tdp1-/-;hTDP1 cells + 20 nM CPT, ATP luminescence, 48 h | Potency, µM (titrated, usually from 46.2 µM), for inactives: top-dose activity change, negative = growth inhibition, usual class: inhibitors | actives 12% (n = 420,000); note: potency is the fitted concentration of half-maximal effect; nearly all actives have a fitted effect of over 55% in size
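Chicken DT40 Tdp1-/- cells stably complemented with human TDP1 were seeded at 400 cells/well in medium containing 20 nM camptothecin, exposed to pin-transferred compounds, and grown at 37 °C for at least 48 hr. Viability was read as ATP luminescence.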
HT1080NT lethal: kills 2HG-producing HT-1080-NT fibrosarcoma cells | actives 1.6% (n = 360,000) | Potency, µM (doses to about 46.1 µM), for inactives: at the top dose activity, negative = less viability, most hits filed as cytotoxic | HT-1080-NT fibrosarcoma viability, CellTiter-Glo ATP luminescence, 48 h;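 note: NT is the 2HG producing partner of a matched IDH1 knockdown line; potency is the fitted concentration of half-maximal effect; 0% = DMSO-treated cells and -100% = media-only wells without cells; nearly all actives have a fitted effect of over 55% in size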
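Viability of the 2HG-overproducing fibrosarcoma line after 48 hours of compound exposure at 37 degrees C was determined by luminescence with CellTiter-Glo, and concentration-effect curves were then fitted and categorized.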
IL-1B inflam inh: inhibitors of inflammasome signaling (IL-1 beta secretion) | THP-1 LPS/ATP IL-1B secretion, AlphaLISA, 16 h; active compounds read low | activity change, % at 57.5 µM | actives 4.7% (n = 360,000) | AID 743279; in the data active = activity change below about -50%; inconclusive = mostly about -30% to -49%
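THP-1 cells pretreated 1 hr with compounds (up to 57.5 uM final), then stimulated with LPS (250 ng/mL final) plus ATP (1.25 mM final); secreted IL-1B measured by AlphaLISA after 16 hr, decreased signal indicating inhibition.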
ELG1 repair inh: blocks ELG1-dependent DNA repair in HEK293T cells; HEK293T ELG1-luciferase reporter, luminescence, 16 h; DNA damage induced by 5-fluorouridine; actives 2.3% (n = 330,000); Potency, µM (highest dose often 46.1 µM), inactives show at the highest dose activity change, negative = inhibition, usual class: inhibitors; note: potency is the fitted concentration of half-maximal effect; nearly all actives have a fitted effect of over 55% in size
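DMSO vehicle served as the neutral condition. Each well held 2,000 cells given 5-fluorouridine plus compound; after 16 hr at 37 °C/5% CO2, ONE-Glo was added and luciferase measured 30 min later.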
HT1080 IDH1KD tx: HT-1080 IDH1 knockdown cell toxicity (counter line) | HT-1080 IDH1 knockdown viability, ATP luminescence, 48 h | Potency, µM (series often up to 46.1 µM), for the others: at the highest dose activity, negative = toxicity, usual class: cytotoxic | actives 2% (n = 360,000) | AID 686971;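 note: potency is the fitted concentration of half-maximal effect; 0% = DMSO wells and -100% = cell-free medium wells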
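Knockdown cells (IDH1KD HT-1080) received compounds 2 h after plating at 750 cells/well and were kept 48 h at 37 °C in 5% FBS RPMI. A CellTiter-Glo luminescence read gave % activity for curve fitting.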
DT40 TDP1 no CPT: qHTS for Inhibitors of human tyrosyl-DNA phosphodiesterase 1 (TDP1): qHTS in cells in absence of CPT | DT40 Tdp1-/- hTDP1 cells, no CPT, ATP luminescence, 48 h | AID 686978, 2013 | Potency, µM (titrated, usually from 46.2 µM), inactives show at the highest dose activity change, negative = growth inhibition, most hits filed as inhibitors | actives 15% (n = 420,000); note: potency is the fitted concentration of half-maximal effect; nearly all actives have a fitted effect of over 55% in size
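Compound effects on proliferation are scored in DT40 Tdp1-/-;hTDP1 cells in the absence of CPT. ATP levels (CellTiter-Glo luminescence) are recorded after a ≥48 hr, 37 °C incubation.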
* = called active by the depositor; [ ] = dose if it differs, or a comment. Unless noted, calls come from the whole dose curve; as a rule, active = well fitted curve in the direction sought with a large enough effect; inconclusive = small, poorly fitted or top-dose-only effect, or another doubt; inactive = no such curve, though single readings can be large; an effect the other way counts as inactive or inconclusive. Unless noted, % is set by controls: 0 for no effect and ±100 for the full control effect.

`O=C(O)c1ccccc1NS(=O)(=O)c1ccc(NNC(=S)Nc2ccc(OC(F)F)cc2)c([N+](=O)[O-])c1` gave DT40 TDP1 CPT inconclusive, HT1080NT lethal 0%, IL-1B inflam inh -51*, ELG1 repair inh 8%, HT1080 IDH1KD tx -8% and DT40 TDP1 no CPT -29%.
Screening Cc1cc(C(=O)NNC(=O)c2ccc(Cl)c(S(N)(=O)=O)c2)c(C)o1 returned DT40 TDP1 CPT -6%, HT1080NT lethal 4%, IL-1B inflam inh 15, ELG1 repair inh 2%, HT1080 IDH1KD tx 5% and DT40 TDP1 no CPT 6%.
For O=C(N/N=C/C(Cl)=C/c1ccc([N+](=O)[O-])cc1)C(=O)Nc1ccc(C(=O)O)cc1 the results were DT40 TDP1 CPT 15µM*, HT1080NT lethal 1%, IL-1B inflam inh -52*, ELG1 repair inh 32%, HT1080 IDH1KD tx 7% and DT40 TDP1 no CPT 21µM*.
For CC(C)(C)c1csc(NC(=O)CCc2ccccc2)n1 the results were DT40 TDP1 CPT inconclusive, HT1080NT lethal -20%, IL-1B inflam inh -54*, ELG1 repair inh inconclusive, HT1080 IDH1KD tx -3% and DT40 TDP1 no CPT inconclusive.
`N#Cc1cccc(NC(=O)c2cc(C3CCCCN3C(=O)c3cccs3)on2)c1` (stereo unspecified) gave DT40 TDP1 CPT inconclusive, HT1080NT lethal 6%, IL-1B inflam inh -14, HT1080 IDH1KD tx 9% and DT40 TDP1 no CPT inconclusive.
COc1ccc(CC(=O)Nc2sc3c(c2C(=O)Nc2ccc(C)cc2)CCCCC3)cc1 was read as DT40 TDP1 CPT inconclusive and DT40 TDP1 no CPT 16µM*.
For COc1ccc(/C=N/Nc2nccnc2Cl)cc1 the results were DT40 TDP1 CPT 9.2µM*, HT1080NT lethal 10µM*, IL-1B inflam inh -25, ELG1 repair inh inconclusive, HT1080 IDH1KD tx 11µM* and DT40 TDP1 no CPT 21µM*.
`CCOc1ccc(CCNC(=O)c2ccc3nc(CC)c(CC)nc3c2)cc1` gave DT40 TDP1 CPT inconclusive, HT1080NT lethal 9%, IL-1B inflam inh 15, ELG1 repair inh -6%, HT1080 IDH1KD tx 16% and DT40 TDP1 no CPT inconclusive.
`COc1c(Cl)cnn(-c2ccc(C)cc2)c1=O` gave DT40 TDP1 CPT inconclusive, HT1080NT lethal 11%, IL-1B inflam inh -25, ELG1 repair inh 19%, HT1080 IDH1KD tx -23% and DT40 TDP1 no CPT 16µM*.
COC(=O)c1cccc(CSc2nc(-c3ccccc3)c(C#N)c(=O)[nH]2)c1 was read as DT40 TDP1 CPT 2%, HT1080NT lethal 11%, IL-1B inflam inh 36, ELG1 repair inh 0%, HT1080 IDH1KD tx 14% and DT40 TDP1 no CPT 10%.
Screening Cc1nc(CC(=O)Nc2cccc(C)c2C)cs1 returned DT40 TDP1 CPT -3% and DT40 TDP1 no CPT -22%.
Screening COc1ccc([C@H]2CC(=O)C=C(c3ccc4ncccc4c3)C2)cc1OC returned DT40 TDP1 CPT inconclusive, HT1080NT lethal -4%, IL-1B inflam inh inconclusive, ELG1 repair inh inconclusive, HT1080 IDH1KD tx -5% and DT40 TDP1 no CPT 21µM*.
`COc1ccc(N2CCC(CNC(=S)Nc3ccc(C)cc3C)C2)cc1` (stereo unspecified) gave DT40 TDP1 CPT inconclusive, HT1080NT lethal -17%, IL-1B inflam inh inconclusive, ELG1 repair inh inconclusive, HT1080 IDH1KD tx -2% and DT40 TDP1 no CPT 18µM*.
For CCC(=O)N1CCc2cc(OC)c(OC)cc2C1COc1ccc(C(=O)OC)cc1 (stereo unspecified) the results were DT40 TDP1 CPT inconclusive, HT1080NT lethal -7%[9.24 µM], IL-1B inflam inh -20, ELG1 repair inh 2.6µM*, HT1080 IDH1KD tx inconclusive and DT40 TDP1 no CPT inconclusive.
Screening CC1(C)Cc2c(sc3nc(SCC(=O)NCc4ccco4)n(-c4ccccc4)c(=O)c23)CS1 returned DT40 TDP1 CPT 3%, HT1080NT lethal 10%, IL-1B inflam inh 9, ELG1 repair inh 9%, HT1080 IDH1KD tx 1% and DT40 TDP1 no CPT -21%.
`COc1ccccc1CNC(=O)C(C)Sc1ccc(C)cc1` (stereo unspecified) gave DT40 TDP1 CPT -3%, HT1080NT lethal -3%, IL-1B inflam inh 0, ELG1 repair inh 6%, HT1080 IDH1KD tx 3% and DT40 TDP1 no CPT 26µM*.
O=C(CSc1ccc(Cl)cc1)Nc1nnc(-c2ccco2)o1 was read as DT40 TDP1 CPT inconclusive, HT1080NT lethal 2%, IL-1B inflam inh 9, ELG1 repair inh 11%, HT1080 IDH1KD tx -15% and DT40 TDP1 no CPT inconclusive.
`CCCCn1c(-c2ccc(F)c(F)c2)nc2cc3[nH]c(=O)c(C(C)C)nc3cc21` gave DT40 TDP1 CPT 21µM*, HT1080NT lethal inconclusive, IL-1B inflam inh -19, ELG1 repair inh inconclusive, HT1080 IDH1KD tx -21% and DT40 TDP1 no CPT 21µM*.
COc1ccc(OC)c(CCNC(=O)Cn2ncc3c([nH]c4ccccc43)c2=O)c1 was read as DT40 TDP1 CPT 9% and DT40 TDP1 no CPT -8%.
CCC(OC(=O)CNS(=O)(=O)c1ccccc1)C(=O)c1ccccc1 (stereo unspecified) was read as DT40 TDP1 CPT 0%, HT1080NT lethal 0%, IL-1B inflam inh -6, ELG1 repair inh 8%, HT1080 IDH1KD tx 1% and DT40 TDP1 no CPT -24%.
Screening Cc1cc(C)c2c(n1)sc1c(-c3ccccc3)c(C#N)c(N)nc12 returned DT40 TDP1 CPT inconclusive, HT1080NT lethal -6%, IL-1B inflam inh -1, ELG1 repair inh inconclusive, HT1080 IDH1KD tx -5% and DT40 TDP1 no CPT inconclusive.
`CCSc1nc2nccnc2c(=O)[nH]1` gave DT40 TDP1 CPT -19%, HT1080NT lethal 2%, IL-1B inflam inh 23, HT1080 IDH1KD tx 5% and DT40 TDP1 no CPT -18%.
Screening COc1ccc(-c2ccc3c(c2)O[C@@H](CN(C)C(=O)c2ccccc2F)[C@@H](C)CN([C@@H](C)CO)S3(=O)=O)cc1 returned DT40 TDP1 CPT inconclusive, HT1080NT lethal 4%, IL-1B inflam inh -8, HT1080 IDH1KD tx -3% and DT40 TDP1 no CPT inconclusive.
Screening CN(c1ccccc1)S(=O)(=O)c1ccc(Cl)c(C(=O)Nc2ccc(N3CCOCC3)cc2)c1 returned DT40 TDP1 CPT 3.3µM*, HT1080NT lethal inconclusive, IL-1B inflam inh -3, ELG1 repair inh inconclusive, HT1080 IDH1KD tx inconclusive and DT40 TDP1 no CPT 1.6µM*.
For Cl/C(=C\n1cncn1)c1ccc(Cl)cc1Cl the results were DT40 TDP1 CPT -26% and DT40 TDP1 no CPT inconclusive.
For Nc1nonc1-n1nnc(C(=O)N/N=C/c2ccccn2)c1-c1ccccc1 the results were DT40 TDP1 CPT -10%, HT1080NT lethal -1%, IL-1B inflam inh -3, ELG1 repair inh -8%, HT1080 IDH1KD tx 3% and DT40 TDP1 no CPT 27%.

Assay outcomes: PubChem BioAssay, National Center for Advancing Translational Sciences (NCATS)
